Reference: the supplement of paper PMC11732987, “Enantioselective OTUD7B fragment discovery through chemoproteomics screening and high-throughput optimisation” (Communications Chemistry, 2025)

Columns and labels:
Experiment in all cases: log2 ratio of Biotin-Ahx-Ub-VS probe labelling (fragment/DMSO); higher = less target engagement (more negative = stronger competition), active = hit call of the paper (q ≤ 0.05, log2 ratio ≤ -1)
Settings in all cases: compound concentration: 200 uM; treatment time: 3 h
[1] = target: T1, USP19 (UniProt O94966)
T1 sequence (whole entry): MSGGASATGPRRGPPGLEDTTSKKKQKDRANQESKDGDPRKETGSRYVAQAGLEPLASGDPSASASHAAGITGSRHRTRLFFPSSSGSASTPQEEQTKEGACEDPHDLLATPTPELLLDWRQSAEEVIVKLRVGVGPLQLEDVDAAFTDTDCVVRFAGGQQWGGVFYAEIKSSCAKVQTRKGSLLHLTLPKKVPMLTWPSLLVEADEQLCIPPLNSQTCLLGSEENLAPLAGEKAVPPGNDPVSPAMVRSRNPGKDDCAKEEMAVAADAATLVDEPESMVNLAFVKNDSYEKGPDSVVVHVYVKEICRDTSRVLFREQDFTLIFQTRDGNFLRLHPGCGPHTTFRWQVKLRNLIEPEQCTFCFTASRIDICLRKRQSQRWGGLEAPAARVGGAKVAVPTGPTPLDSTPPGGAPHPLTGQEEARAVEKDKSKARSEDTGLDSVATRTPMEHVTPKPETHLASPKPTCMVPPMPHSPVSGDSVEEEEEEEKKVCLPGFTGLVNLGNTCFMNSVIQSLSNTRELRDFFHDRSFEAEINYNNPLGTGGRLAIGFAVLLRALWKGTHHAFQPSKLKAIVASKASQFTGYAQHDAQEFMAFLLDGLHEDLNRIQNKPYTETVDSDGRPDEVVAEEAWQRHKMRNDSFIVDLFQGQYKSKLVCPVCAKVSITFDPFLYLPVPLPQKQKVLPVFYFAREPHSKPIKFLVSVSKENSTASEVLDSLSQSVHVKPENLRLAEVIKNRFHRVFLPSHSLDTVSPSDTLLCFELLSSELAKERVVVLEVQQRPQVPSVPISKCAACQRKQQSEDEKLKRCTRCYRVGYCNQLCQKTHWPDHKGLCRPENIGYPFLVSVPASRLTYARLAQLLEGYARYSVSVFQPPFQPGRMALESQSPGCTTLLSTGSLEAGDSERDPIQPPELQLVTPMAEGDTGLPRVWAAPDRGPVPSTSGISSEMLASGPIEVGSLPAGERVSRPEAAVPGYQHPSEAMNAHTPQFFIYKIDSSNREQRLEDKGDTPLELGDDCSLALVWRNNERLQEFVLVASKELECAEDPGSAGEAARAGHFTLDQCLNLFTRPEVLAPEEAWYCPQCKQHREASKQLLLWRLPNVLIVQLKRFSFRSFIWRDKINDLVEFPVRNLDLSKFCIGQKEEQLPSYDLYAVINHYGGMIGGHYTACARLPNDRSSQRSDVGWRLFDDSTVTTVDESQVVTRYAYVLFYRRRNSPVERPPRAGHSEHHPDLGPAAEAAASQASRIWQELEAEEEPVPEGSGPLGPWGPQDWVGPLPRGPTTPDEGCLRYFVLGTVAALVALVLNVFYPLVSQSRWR
How it was run: (§1)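 Using Biotin-Ahx-Ub-VS at 0.5 µM final for 1 h, DUBs were labelled in HEK293T lysate (495 µg per sample) that had first been treated in triplicate with fragment at 200 µM or vehicle for 3 h. NeutrAvidin enrichment, LysC and trypsin digestion and diaPASEF LC-MS/MS followed. Spectronaut label-free quantities were global-median-normalised. Values are average log2 fragment/vehicle ratios by unpaired t-test, using proteins with ≥2 unique peptides.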

[2] = target: USP24 (UniProt Q9UPU5)
USP24, sequence (Q9UPU5 whole entry): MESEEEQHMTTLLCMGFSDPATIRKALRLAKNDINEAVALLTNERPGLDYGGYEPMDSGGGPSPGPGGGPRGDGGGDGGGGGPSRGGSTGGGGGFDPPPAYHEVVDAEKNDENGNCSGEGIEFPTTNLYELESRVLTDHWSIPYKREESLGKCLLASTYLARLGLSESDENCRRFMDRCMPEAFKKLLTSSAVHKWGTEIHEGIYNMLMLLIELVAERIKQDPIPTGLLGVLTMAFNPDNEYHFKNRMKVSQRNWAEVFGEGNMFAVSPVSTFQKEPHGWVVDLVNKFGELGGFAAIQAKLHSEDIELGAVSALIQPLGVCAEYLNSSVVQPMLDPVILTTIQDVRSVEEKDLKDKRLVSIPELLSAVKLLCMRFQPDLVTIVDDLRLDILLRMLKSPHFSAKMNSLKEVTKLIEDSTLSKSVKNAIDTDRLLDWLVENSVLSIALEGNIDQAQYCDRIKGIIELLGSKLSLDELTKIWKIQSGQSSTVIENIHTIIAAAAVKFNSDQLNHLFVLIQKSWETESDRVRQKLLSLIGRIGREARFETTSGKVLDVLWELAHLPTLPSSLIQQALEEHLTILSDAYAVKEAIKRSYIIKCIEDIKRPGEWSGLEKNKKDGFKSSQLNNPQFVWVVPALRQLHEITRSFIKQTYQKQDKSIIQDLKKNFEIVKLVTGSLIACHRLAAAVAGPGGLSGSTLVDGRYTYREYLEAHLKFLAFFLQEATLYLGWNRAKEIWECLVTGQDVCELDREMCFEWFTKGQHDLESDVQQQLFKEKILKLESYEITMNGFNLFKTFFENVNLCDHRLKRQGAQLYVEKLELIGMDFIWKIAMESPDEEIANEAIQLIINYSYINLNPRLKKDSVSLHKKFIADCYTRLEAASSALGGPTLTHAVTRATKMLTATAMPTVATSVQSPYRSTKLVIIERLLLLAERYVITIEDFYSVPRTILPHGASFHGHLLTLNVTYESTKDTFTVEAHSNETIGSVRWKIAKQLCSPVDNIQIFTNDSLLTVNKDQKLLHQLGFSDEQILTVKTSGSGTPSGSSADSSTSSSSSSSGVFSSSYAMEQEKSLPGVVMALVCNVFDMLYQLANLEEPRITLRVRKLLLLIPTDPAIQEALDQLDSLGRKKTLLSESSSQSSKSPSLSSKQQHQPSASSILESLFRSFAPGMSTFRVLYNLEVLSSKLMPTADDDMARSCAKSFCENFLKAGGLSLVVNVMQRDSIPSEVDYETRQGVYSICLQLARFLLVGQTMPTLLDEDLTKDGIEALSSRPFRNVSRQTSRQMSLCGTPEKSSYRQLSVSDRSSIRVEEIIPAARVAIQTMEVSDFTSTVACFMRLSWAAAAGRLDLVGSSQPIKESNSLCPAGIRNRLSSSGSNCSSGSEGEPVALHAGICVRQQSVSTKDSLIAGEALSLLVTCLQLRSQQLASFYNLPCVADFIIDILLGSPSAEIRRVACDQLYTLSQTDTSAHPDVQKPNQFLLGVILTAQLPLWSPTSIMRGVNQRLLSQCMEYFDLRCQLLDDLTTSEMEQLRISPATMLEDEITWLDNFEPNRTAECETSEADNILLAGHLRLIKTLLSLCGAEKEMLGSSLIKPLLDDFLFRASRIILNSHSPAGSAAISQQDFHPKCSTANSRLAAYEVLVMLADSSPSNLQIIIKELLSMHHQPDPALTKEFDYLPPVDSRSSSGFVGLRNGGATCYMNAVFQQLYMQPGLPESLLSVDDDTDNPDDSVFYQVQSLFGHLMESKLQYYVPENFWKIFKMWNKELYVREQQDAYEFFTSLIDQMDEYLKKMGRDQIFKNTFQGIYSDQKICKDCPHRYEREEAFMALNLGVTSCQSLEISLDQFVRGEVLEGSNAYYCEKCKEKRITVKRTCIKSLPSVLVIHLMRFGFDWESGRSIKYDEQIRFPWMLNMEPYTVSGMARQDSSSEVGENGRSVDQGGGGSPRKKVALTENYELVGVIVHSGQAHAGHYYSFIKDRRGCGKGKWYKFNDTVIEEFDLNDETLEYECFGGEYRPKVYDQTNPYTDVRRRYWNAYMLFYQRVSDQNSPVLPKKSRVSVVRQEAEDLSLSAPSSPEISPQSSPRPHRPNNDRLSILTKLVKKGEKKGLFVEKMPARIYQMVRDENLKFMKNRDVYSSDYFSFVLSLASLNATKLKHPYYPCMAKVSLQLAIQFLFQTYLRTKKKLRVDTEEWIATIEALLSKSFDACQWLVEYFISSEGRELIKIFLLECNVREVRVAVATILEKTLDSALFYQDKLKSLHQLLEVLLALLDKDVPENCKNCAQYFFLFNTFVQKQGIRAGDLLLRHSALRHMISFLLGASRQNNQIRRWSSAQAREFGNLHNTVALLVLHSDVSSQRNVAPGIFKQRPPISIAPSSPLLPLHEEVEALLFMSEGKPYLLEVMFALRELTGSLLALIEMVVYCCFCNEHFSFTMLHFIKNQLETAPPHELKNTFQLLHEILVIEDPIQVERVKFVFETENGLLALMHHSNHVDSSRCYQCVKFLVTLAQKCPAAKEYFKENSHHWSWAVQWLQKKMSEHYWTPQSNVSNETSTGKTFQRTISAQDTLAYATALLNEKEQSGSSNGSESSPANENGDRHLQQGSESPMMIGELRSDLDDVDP
How it was run: as §1

[3] = target: T2, USP25 (UniProt Q9UHP3)
T2 sequence (whole entry): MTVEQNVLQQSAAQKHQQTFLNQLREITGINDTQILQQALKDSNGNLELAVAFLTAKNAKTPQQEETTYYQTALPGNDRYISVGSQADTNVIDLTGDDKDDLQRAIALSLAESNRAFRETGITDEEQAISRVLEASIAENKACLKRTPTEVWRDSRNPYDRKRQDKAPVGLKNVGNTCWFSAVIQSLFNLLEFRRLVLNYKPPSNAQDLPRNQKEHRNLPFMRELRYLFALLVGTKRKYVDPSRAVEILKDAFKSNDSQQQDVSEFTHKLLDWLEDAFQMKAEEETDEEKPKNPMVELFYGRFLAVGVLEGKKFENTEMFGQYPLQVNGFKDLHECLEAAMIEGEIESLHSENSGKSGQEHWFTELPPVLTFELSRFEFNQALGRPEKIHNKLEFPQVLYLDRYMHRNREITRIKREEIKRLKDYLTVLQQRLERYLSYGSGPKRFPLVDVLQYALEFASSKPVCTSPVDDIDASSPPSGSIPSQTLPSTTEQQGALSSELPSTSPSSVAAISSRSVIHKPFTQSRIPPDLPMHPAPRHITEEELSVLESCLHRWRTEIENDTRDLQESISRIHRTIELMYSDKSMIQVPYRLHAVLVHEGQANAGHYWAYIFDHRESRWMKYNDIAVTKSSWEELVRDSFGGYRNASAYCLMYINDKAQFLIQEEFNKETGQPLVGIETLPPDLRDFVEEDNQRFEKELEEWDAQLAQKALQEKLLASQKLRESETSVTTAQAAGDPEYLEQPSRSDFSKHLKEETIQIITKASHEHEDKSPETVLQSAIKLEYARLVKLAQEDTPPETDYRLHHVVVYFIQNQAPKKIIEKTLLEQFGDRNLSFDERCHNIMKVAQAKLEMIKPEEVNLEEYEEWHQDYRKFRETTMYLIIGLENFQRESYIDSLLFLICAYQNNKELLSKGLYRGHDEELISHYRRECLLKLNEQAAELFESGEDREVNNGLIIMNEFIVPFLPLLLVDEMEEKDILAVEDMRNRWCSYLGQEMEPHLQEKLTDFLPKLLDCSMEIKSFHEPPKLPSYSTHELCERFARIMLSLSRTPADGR
How it was run: as §1

[4] = target: T3, USP28 (UniProt Q96RU2)
T3 sequence (whole entry): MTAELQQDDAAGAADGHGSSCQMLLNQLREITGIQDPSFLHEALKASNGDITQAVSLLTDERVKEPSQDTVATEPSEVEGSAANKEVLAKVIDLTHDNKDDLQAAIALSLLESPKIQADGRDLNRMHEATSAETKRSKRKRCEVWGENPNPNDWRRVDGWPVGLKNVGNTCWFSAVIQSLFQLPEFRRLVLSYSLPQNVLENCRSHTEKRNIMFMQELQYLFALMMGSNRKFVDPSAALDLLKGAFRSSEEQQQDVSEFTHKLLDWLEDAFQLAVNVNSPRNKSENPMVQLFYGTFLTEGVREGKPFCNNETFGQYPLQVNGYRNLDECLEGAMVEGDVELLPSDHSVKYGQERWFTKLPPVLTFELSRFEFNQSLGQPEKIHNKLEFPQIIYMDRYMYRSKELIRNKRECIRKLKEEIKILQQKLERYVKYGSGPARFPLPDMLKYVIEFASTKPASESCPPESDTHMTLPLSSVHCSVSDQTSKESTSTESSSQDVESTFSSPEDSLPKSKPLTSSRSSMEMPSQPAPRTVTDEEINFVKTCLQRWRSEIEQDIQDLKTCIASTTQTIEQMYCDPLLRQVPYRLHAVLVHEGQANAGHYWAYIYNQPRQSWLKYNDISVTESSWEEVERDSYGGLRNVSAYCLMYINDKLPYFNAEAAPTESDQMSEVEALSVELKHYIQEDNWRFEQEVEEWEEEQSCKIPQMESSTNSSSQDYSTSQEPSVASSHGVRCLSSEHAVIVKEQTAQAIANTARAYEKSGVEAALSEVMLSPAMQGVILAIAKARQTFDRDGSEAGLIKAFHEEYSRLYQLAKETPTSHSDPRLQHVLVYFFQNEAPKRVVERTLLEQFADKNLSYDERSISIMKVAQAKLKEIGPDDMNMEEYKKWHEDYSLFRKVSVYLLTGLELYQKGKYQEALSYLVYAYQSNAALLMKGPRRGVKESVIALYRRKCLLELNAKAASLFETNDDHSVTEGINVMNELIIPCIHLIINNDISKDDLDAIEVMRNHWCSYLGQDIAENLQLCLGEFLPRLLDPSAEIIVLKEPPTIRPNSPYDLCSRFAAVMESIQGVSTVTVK
How it was run: as §1

Measured: log2 ratio of Biotin-Ahx-Ub-VS probe labelling

O=C(CCl)NC1CCC2(CC1)OCCO2
inactive: [1] -0.189 | [2] -0.301 | [3] -0.49 | [4] -0.665
